Measurements published in the supplement of paper PMC8728848.
Many of the other results were omitted from the sample, so the strongest signals are more common in it than they were.

Key:
Assay in all cases: glycan array binding signal (z-score within array); higher = stronger binding
Details in all cases: glycan notation: IUPAC condensed, linker removed
Fuc(a1-2)Gal = biological target: Fuc(a1-2)Gal
Method in brief: (§1)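 From the Consortium for Functional Glycomics database, 3228 arrays were curated, keeping only those whose protein sequence was available. Binding is given as a within-array Z-score averaged across arrays sharing a protein sequence and across linkers. Negative Z-scores can be read as non-binding.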

[1] = biological target: Fuc(a1-2)Gal(b1-3)GlcNAc(b1-2)Man(a1-3)[Fuc(a1-2)Gal(b1-3)GlcNAc(b1-2)Man(a1-6)]Man(b1-4)GlcNAc(b1-4)GlcNAc
Method in brief: as §1

[2] = biological target: Fuc(a1-2)Gal(b1-3)GlcNAc(b1-3)[Neu5Ac(a2-6)Gal(b1-4)GlcNAc(b1-6)]Gal(b1-4)Glc
Method in brief: as §1

[3] = biological target: Fuc(a1-2)Gal(b1-4)Fuc(a1-3)]GlcNAc(b1-2)Man(a1-3)[Fuc(a1-2)Gal(b1-4)[Fuc(a1-3)]GlcNAc(b1-2)Man(a1-6)]Man(b1-4)GlcNAc(b1-4)GlcNAc
Method in brief: as §1

[4] = biological target: Fuc(a1-2)Gal(b1-4)GlcNAc(b1-3)Gal(b1-4)GlcNAc(b1-2)Man(a1-3)[Fuc(a1-2)Gal(b1-4)GlcNAc(b1-3)Gal(b1-4)GlcNAc(b1-2)Man(a1-6)]Man(b1-4)GlcNAc(b1-4)GlcNAc
Method in brief: as §1

[5] = biological target: Fuc(a1-2)Gal(b1-4)GlcNAc(b1-3)Gal(b1-4)GlcNAc(b1-3)Gal(b1-4)GlcNAc
Method in brief: as §1

[6] = biological target: Fuc(a1-2)Gal(b1-4)GlcNAc(b1-6)GalNAc
Method in brief: as §1

[7] = biological target: Fuc(a1-2)Gal(b1-4)[Fuc(a1-3)]GlcNAc
Method in brief: as §1

[8] = biological target: Fuc(a1-2)Gal(b1-4)[Fuc(a1-3)]GlcNAc(b1-2)Man(a1-3)[Fuc(a1-2)Gal(b1-4)[Fuc(a1-3)]GlcNAc(b1-2)Man(a1-6)]Man(b1-4)GlcNAc(b1-4)[Fuc(a1-6)]GlcNAc
Method in brief: as §1

[9] = biological target: Fuc(a1-2)Gal(b1-4)[Fuc(a1-3)]GlcNAc(b1-2)[Fuc(a1-2)Gal(b1-4)[Fuc(a1-3)]GlcNAc(b1-4)]Man(a1-3)[Fuc(a1-2)Gal(b1-4)[Fuc(a1-3)]GlcNAc(b1-2)Man(a1-6)]Man(b1-4)GlcNAc(b1-4)GlcNAc
Method in brief: as §1

[10] = biological target: Fuc(a1-2)Gal(b1-4)[Fuc(a1-3)]GlcNAc(b1-3)Gal(b1-4)[Fuc(a1-3)]GlcNAc
Method in brief: as §1

[11] = biological target: Fuc(a1-2)Gal(b1-4)[Fuc(a1-3)]GlcNAc(b1-3)Gal(b1-4)[Fuc(a1-3)]GlcNAc(b1-3)Gal(b1-4)[Fuc(a1-3)]GlcNAc
Method in brief: as §1

Fuc(a1-2)[Gal(a1-3)]Gal = biological target: Fuc(a1-2)[Gal(a1-3)]Gal
Method in brief: as §1

[12] = biological target: Fuc(a1-2)[Gal(a1-3)]Gal(b1-3)GalNAc
Method in brief: as §1

[13] = biological target: Fuc(a1-2)[Gal(a1-3)]Gal(b1-3)GlcNAc(b1-3)GalNAc
Method in brief: as §1

[14] = biological target: Fuc(a1-2)[Gal(a1-4)]Gal(b1-4)GlcNAc
Method in brief: as §1

[15] = biological target: Fuc(a1-2)[GalNAc(a1-3)]Gal(b1-3)GalNAc(a1-3)[Fuc(a1-2)]Gal(b1-4)GlcNAc
Method in brief: as §1

[16] = biological target: Fuc(a1-2)[GalNAc(a1-3)]Gal(b1-4)GlcNAc(b1-2)Man
Method in brief: as §1

[17] = biological target: Fuc(a1-2)[GalNAc(a1-3)]Gal(b1-4)GlcNAc(b1-2)Man(a1-3)[Fuc(a1-2)[GalNAc(a1-3)]Gal(b1-4)GlcNAc(b1-2)Man(a1-6)]Man(b1-4)GlcNAc(b1-4)[Fuc(a1-6)]GlcNAc
Method in brief: as §1

[18] = biological target: Fuc(a1-2)[GalNAc(a1-3)]Gal(b1-4)GlcNAc(b1-3)Gal(b1-4)GlcNAc(b1-3)Gal(b1-4)GlcNAc
Method in brief: as §1

[19] = biological target: Fuc(a1-2)[GalNAc(b1-3)]Gal
Method in brief: as §1

[20] = biological target: Fuc(a1-3)[Gal3S(b1-4)]GlcNAc
Method in brief: as §1

[21] = biological target: Gal(a1-3)Gal(b1-4)GlcNAc(b1-6)GalNAc
Method in brief: as §1

Gal(b1-3)GlcNAc6S = biological target: Gal(b1-3)GlcNAc6S
Method in brief: as §1

[22] = biological target: Gal(b1-4)GlcNAc(b1-2)Man(a1-3)[Gal(b1-4)GlcNAc(b1-2)Man(a1-6)][Gal(b1-4)GlcNAc(b1-4)]Man(b1-4)GlcNAc(b1-4)[Fuc(a1-6)]GlcNAc
Method in brief: as §1

[23] = biological target: Gal(b1-4)GlcNAc(b1-2)[Gal(b1-4)GlcNAc(b1-6)]Man(a1-6)[Gal(b1-4)GlcNAc(b1-2)Man(a1-3)]Man(b1-4)GlcNAc(b1-4)[Fuc(a1-6)]GlcNAc
Method in brief: as §1

[24] = biological target: Gal(b1-4)GlcNAc(b1-3)Gal(b1-4)GlcNAc(b1-3)Gal(b1-4)GlcNAc(b1-3)Gal(b1-4)GlcNAc(b1-3)Gal(b1-4)GlcNAc(b1-2)Man(a1-3)[Gal(b1-4)GlcNAc(b1-3)Gal(b1-4)GlcNAc(b1-3)Gal(b1-4)GlcNAc(b1-3)Gal(b1-4)GlcNAc(b1-3)Gal(b1-4)GlcNAc(b1-2)Man(a1-6)]Man(b1-4)GlcNAc(b1-4)GlcNAc
Method in brief: as §1

B1: a L Fucosidase (Streptosporangium roseum), D2B1P1_STRRD (protein)
chain: MRRKLLLVPAVGLLVIGSIFATQPVASADTPPVYEPTVESLNSHPVPQWFNDDKFGIFIHWGAYSVPAWGPRGSYAEWYGNYMNAGGSATNAHHKATYGQDFNYDAFLQQWKAEKFDPADWVKLFKDAGAKYFVLTSKHHEGMALWDSKSSGRDSVDLGPGRDLAKELFDAARKDEAKLKAGFYYSLYEWYNPAYTGRPATNPYTGAEIPYTGAPGGGDYVKDYMLPQMRELIDGYDPDIIWCDGQWEKPASYWNTAGVIADYYNKALNSGKEVAVANRCKIQSGNLDSPELDFQTPEYTVKPDIDPVKWESSRGIAHSYGYNQNEPEEDHLTSDQLVDSLVDIVSKNGNLLLDIGPKADGTIPEIQRQRLLDIGAWLKANGEAIYGTTYWNRAEEKGGPDDVRYTAKDATLYATALKWPGEQLTLGADLPVDHSTRITMLGSGARLSWSRDEQGRVVVNTPQEAGKHAYVFKIETPGVRSLLRTSSSLAKEIAPGRTISGELTVTNPGKRHTPATKLSLTVPQGWTATLGAPRVRPLGPGESVKVPISVSAPEGVAPAPYTLGLYQRTGRMGTTTALPLTVNRPNLSLGKPATQKSTGYDAPASRAVDGNTGGDWSAGSTTHTAEPEKQAWWQVDLGASARLDSVDVWNRLDCCADRLKDFWVMASDQPFTTDDLDQARTAPGVTAVHVGEQAGSPSKVKLPEGTRGRYVRIQLASPSNPLSLAEVQVRGSMARPNLSLGKPATQKSTGYDAPASRAVDGNTGGDWSAGSTTHTAEPEKQAWWQVDLGASARLDSVDVWNRLDCCADRLKDFWVMASDQPFTTDDLDQARTAPGVTAVHVGEQAGSPSKVKLPEGTRGRYVRIQLASPSNPLSLAEVQVRLEHHHHHHS
glycan array binding signal (z-score) (Fuc(a1-2)Gal): 4.93
glycan array binding signal (z-score) [1]: 0.052
glycan array binding signal (z-score) [2]: -0.56
glycan array binding signal (z-score) [3]: 0.398
glycan array binding signal (z-score) [4]: 9.35
glycan array binding signal (z-score) [5]: 4.15
glycan array binding signal (z-score) [6]: 4.78
glycan array binding signal (z-score) [7]: 3.89
glycan array binding signal (z-score) [8]: 3.58
glycan array binding signal (z-score) [9]: 0.785
glycan array binding signal (z-score) [10]: 9.04
glycan array binding signal (z-score) [11]: 5.04
glycan array binding signal (z-score) (Fuc(a1-2)[Gal(a1-3)]Gal): 3.18
glycan array binding signal (z-score) [12]: -0.442
glycan array binding signal (z-score) [13]: 0.499
glycan array binding signal (z-score) [14]: 4.37
glycan array binding signal (z-score) [15]: -0.325
glycan array binding signal (z-score) [16]: 1.44
glycan array binding signal (z-score) [17]: 0.363
glycan array binding signal (z-score) [18]: 4.02
glycan array binding signal (z-score) [19]: -0.567
glycan array binding signal (z-score) [20]: 0.551
glycan array binding signal (z-score) [21]: 0.325
glycan array binding signal (z-score) (Gal(b1-3)GlcNAc6S): -0.504
glycan array binding signal (z-score) [22]: 1.72
glycan array binding signal (z-score) [23]: -0.467
glycan array binding signal (z-score) [24]: -0.491
